Data on 25 molecules can be found in PubChem BioAssay AID1645860 (Buhrlage Lab, Dana-Farber Cancer Institute and Novartis …, 2021).

Out of some 47,000 compounds screened, about 2,500 (5.3%) were called active. What follows is part of a selection rich in actives, with near analogues and random picks from the rest. A number with no mark means an inactive call. No stated cut-off is given here; in the data, active means inhibition above about 30%; inactive means the rest.

This assay deals with Ubiquitin carboxyl-terminal hydrolase 30 (Homo sapiens) (UniProt Q70CQ3). Put plainly: blocks human USP30 ubiquitin-rhodamine cleavage (AID 1645860). To be noted: purified USP30, Ub-rhodamine cleavage fluorescence; at 25 µM; hits give high values.
Ubiquitin carboxyl-terminal hydrolase 30 (Homo sapiens), sequence (Q70CQ3 whole entry, looked up): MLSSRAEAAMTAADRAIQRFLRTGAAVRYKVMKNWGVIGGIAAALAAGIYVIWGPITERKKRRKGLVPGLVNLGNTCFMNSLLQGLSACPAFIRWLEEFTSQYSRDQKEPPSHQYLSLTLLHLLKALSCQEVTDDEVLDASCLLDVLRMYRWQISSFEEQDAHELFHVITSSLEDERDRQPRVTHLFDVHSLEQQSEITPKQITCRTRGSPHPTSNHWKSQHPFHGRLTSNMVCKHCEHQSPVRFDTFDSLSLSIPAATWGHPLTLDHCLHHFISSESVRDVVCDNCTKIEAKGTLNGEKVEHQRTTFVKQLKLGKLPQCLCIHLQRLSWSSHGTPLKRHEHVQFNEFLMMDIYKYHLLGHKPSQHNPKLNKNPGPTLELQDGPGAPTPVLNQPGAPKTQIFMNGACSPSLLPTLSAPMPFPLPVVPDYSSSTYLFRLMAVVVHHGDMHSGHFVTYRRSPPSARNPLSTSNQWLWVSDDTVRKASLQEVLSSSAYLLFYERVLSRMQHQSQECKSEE
Consider `O=C(NCc1ccncc1)C1CC(=O)N(c2cccc(C(F)(F)F)c2)C1` (stereo not given), for which the inhibition was 0.292%. The result for `O=C(C1CCCCC1)N1CCCC(c2ccnc3ncnn23)C1` (stereo not given) reads 21.7%; that for `Cc1nnn(C23CC4CC(CC(C(=O)NC5CCCC5)(C4)C2)C3)n1`, 21.2%; that for `COc1cccc(CNC(=O)c2ccc(-c3cncnc3)nc2)c1`, 17.3%. The same measure for `Cc1ccc(NC(=O)Cc2sc(Nc3ccc(C)cc3)nc2O)cc1`: 53.6% (active); for `Cc1nc2nc(NCc3ccccc3)[nH]n2c(=O)c1CCC(=O)N1CCC(C)CC1`: 0.108%; for `O=c1ccc(-c2nc(-c3cnccn3)no2)cn1Cc1cccc(Br)c1`: -4.12%. The same measure for `O=C(Nc1nnc(-c2cccs2)o1)C1CCCCC1`: 10.9%; for `Cc1cccc(CN2CCN(CC(=O)NCCN3CCOCC3)C2=O)c1`: -2.8%; for `O=C(Cc1nc(-c2ccccn2)n[nH]1)NC1CCCCCC1`: -21.9%.

As for `O=C(NCc1ccc2c(c1)OCO2)c1cc2c(s1)CS(=O)(=O)C2`, the inhibition is 34.4% (active). For the molecule `COc1cccc(Nc2nc(N3CCCCC3)nc3c2cnn3C)c1`, the inhibition is -24.2%. For the molecule `O=C(c1ccccc1)N1CCC(c2nc3c(nnn3Cc3c(Cl)cccc3Cl)c(=O)[nH]2)CC1`, the inhibition is -14.3%. The result for `Cc1nc(-c2ccc(C)c(S(=O)(=O)NCc3ccccc3Cl)c2)cs1` reads 34.4% (active); that for `COc1cccc(NC(=O)CSc2nc(-c3ccco3)nc3cc(=O)[nH]n23)c1`, -50.3%. The result for `Cc1cc(C2CN(C(=O)c3cn4c(C)cccc4n3)CCO2)nc(C)n1` (stereo not given) reads 2.35%; that for `CC(NC(=O)c1nc2n(n1)-c1ccccc1S(=O)(=O)N2)c1cc2ccccc2o1` (stereo not given), 0.0682%; that for `COc1ccc(C2c3c(oc4ccccc4c3=O)C(=O)N2c2cc(C)on2)cc1` (stereo not given), 23.7%. The result for `CC(C)(C)n1nc(C2CC2)c(Br)c1NC(=O)c1ccccc1F` reads 35.5% (active); that for `O=C(Cn1cccc(-c2nc(-c3ccccc3)no2)c1=O)Nc1ccccc1F`, -12.8%; that for `COc1ccccc1N(CC(=O)NCc1cccnc1)S(=O)(=O)c1ccc(C)cc1`, -6.24%. In the case of `Cc1cccc(N2CC(C)Cn3c2nc2c3c(=O)n(CC(=O)OCc3ccccc3)c(=O)n2C)c1` (stereo not given), the inhibition is -36.6%. With `C=C1CCC2[C@](C)(CCC[C@]2(C)C(=O)OC)[C@H]1CCc1ccoc1/C=C/C(=O)O` (stereo not given in full), the inhibition was 61.8% (active). The same measure for `COc1ccc(C(=O)CSc2nnc(CC(=O)Nc3ccc(C)cc3)n2C)cc1OC`: 9.07%. The same measure for `O=C(C1CCCN(S(=O)(=O)c2ccc(Cl)cc2)C1)N1CCOCC1` (stereo not given): 25.3%.
